Rows were chosen to be rich in hits. Some 3.8% of all compounds tested hit in one or more screens of this group.
CBFb-RUNX1 inh: blocks binding between human CBF-beta and RUNX1 | Potency, µM (highest dose often 59.8 µM), without a hit: top-dose activity, negative = inhibition, hits mostly inhibitors | Q01196+Q13951 | 230,000 tested, under 10 active | AlphaScreen CBFb-His/RUNX1-biotin binding, biochemical | AID 1477; note: % of control where 0% means no effect
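Read-out: AlphaScreen. Format: His-CBF-beta with biotinylated RUNX1 (30 nM each) preincubated 20 min, compound 15 min, Ni-chelate plus streptavidin beads 90 min; room temperature throughout.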
KCNH2 3.1 inh: inhibitors of human KCNH2 3.1 potassium channel isoform; U2OS KCNH2 3.1, thallium flux FluxOr; stronger effect = lower value; activity change, % (tested at about 1.8 µM); hit rate 0.95% among 340,000;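 active = maximum activity change below -70%; inconclusive = maximum activity change from -70% to -50%; inactive = maximum activity change above -50%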;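 note: thallium influx rate constant from kinetic fluorescence after stimulation buffer; % is set by controls: 0 for no effect and ±100 for the full control effect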
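U2OS cells transduced with KCNH2 3.1 mutant virus (1.77 x 10^8 /mL, 4 h), plated overnight at 37 C, loaded 45 min with FluxOr dye plus Red40 quencher. Thallium flux rate constant from kinetic reads after stimulation buffer, normalised to controls.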
VDR inh: vitamin D3 receptor (human) inhibition; P11473; VDR-SRC2-3 peptide fluorescence polarization, 2 h; Potency, µM, without a hit: max response, negative = inhibition, actives largely listed as inhibitors; hit rate 0.93% among 400,000; AID 504847; note: potency is the fitted concentration of half-maximal effect; % is set by controls: 0 for no effect and ±100 for the full control effect
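After 23 nl compound addition and a short centrifugation, plates sat for 2 hours at ambient temperature; polarization of fluorescence then indicated loss of VDR binding to peptide SRC2-3.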
hERG WT inh: KCNH2 (human, wildtype) channel inhibition; AID 720551; U2OS, BacMam KCNH2, thallium flux FluxOr; stronger effect = lower value; hit rate 0.37% among 340,000; activity change, % at 1.84 µM;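 active = maximum activity change below -70%; inconclusive = maximum activity change between -70% and -50%; inactive = maximum activity change above -50%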; note: % is set by controls: 0 for no effect and ±100 for the full control effect
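U2OS cells transduced with wild-type KCNH2 virus are loaded with FluxOr dye for 45 min, and thallium flux is measured in kinetic reads before and after stimulation buffer. Rate constants are normalized to DMSO controls.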
PLK1 PBD block: PLK1 (human) polo-box domain binding inhibition. Plk1 PBD binding of FITC phosphopeptide, fluorescence polarization. hit rate 2.8% among 360,000. Potency, µM, for inactives: max response, negative = inhibition, hits mostly inhibitors. AID 720504. P53350; note: potency is the fitted concentration of half-maximal effect; series mostly up to about 57 µM; % is set by controls: 0 for no effect and ±100 for the full control effect; nearly all actives have a fitted effect of over 65% in size
MBNL1-CUG inh: MBNL1-poly(CUG) RNA binding inhibition | Q9NR56 | TR-FRET MBNL1-His/biotin-(CUG)12 binding, 665/545 ratio | Potency, µM (titrated, usually from 57.5 µM), for the others: top-dose activity change, negative = inhibition, most hits filed as inhibitors | hit rate 0.036% among 280,000 | AID 2675; active = well fitted inhibition curve with a large enough effect in the signal ratio, with a control signal flat, not every such curve was filed as active; inconclusive = small, poorly fitted or top-dose-only effect, or effect the other way, or a change in a side signal; inactive = no such curve, though single readings can be large or run the other way; the % refers to the signal ratio; note: potency is the fitted concentration of half-maximal effect; % is set by controls: 0 for no effect and ±100 for the full control effect
Target sequence (Q9NR56 whole entry, looked up): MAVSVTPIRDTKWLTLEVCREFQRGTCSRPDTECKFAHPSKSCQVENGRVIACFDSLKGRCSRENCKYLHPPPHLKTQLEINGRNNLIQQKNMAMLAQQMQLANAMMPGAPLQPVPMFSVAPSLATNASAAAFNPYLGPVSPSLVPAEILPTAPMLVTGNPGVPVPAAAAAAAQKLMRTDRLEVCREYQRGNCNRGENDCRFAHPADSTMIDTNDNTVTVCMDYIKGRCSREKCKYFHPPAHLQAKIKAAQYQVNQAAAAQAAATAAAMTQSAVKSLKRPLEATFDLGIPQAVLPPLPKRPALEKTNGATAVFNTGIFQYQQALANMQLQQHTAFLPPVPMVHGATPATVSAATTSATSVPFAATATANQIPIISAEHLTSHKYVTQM
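His-tagged MBNL1 binding to biotinylated (CUG)12 RNA was measured by TR-FRET using terbium anti-His antibody (0.055 ng/ul final) and streptavidin-XL665 (5 nM final). Compounds were titrated 92 nM to 58 uM; 60 min at room temperature.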
* = called active by the depositor; [ ] = another dose, or the depositor's remark. Unless noted, calls come from the whole dose curve; as a rule, active = well fitted curve in the direction sought with a large enough effect; inconclusive = small, poorly fitted or top-dose-only effect, or another doubt; inactive = no such curve, though single readings can be large; an effect the other way counts as inactive or inconclusive.

Results for COc1ccc2cc(S(=O)(=O)N3CCCC(C)C3)ccc2c1 (stereo unspecified) ?
KCNH2 3.1 inh: -5; VDR inh: 89µM*; hERG WT inh: -9; PLK1 PBD block: 27µM*; MBNL1-CUG inh: -6%

How did Nc1nc(SCC(=O)Nc2ccc(Cl)cn2)n[nH]1 do in these assays?
CBFb-RUNX1 inh: 8%; KCNH2 3.1 inh: -12; VDR inh: -6%; hERG WT inh: 0; PLK1 PBD block: 30µM*; MBNL1-CUG inh: 0%

How did COc1ccc(OC)c(C2=NS(=O)(=O)N(C)C(C(=O)NCc3cccs3)=C2)c1 do in these assays?
KCNH2 3.1 inh: 2; VDR inh: inconclusive; hERG WT inh: 12; PLK1 PBD block: 27µM*; MBNL1-CUG inh: inconclusive

Results for CCOc1ccc(NC(=O)Cn2cc(C(=O)CC)c3ccccc32)cc1 ?
KCNH2 3.1 inh: 3; VDR inh: 79µM*; hERG WT inh: -6; PLK1 PBD block: inconclusive; MBNL1-CUG inh: -2%

What do the screens show for `COc1ccc(NS(=O)(=O)c2cc(NC(=O)c3ccc(Cl)cc3)ccc2N2CCOCC2)cc1`?
KCNH2 3.1 inh: inconclusive; VDR inh: 6%; hERG WT inh: 0; PLK1 PBD block: 18%

What do the screens show for `CCOC(=O)C1CCN(C(=S)Nc2ccc(S(N)(=O)=O)cc2)CC1`?
CBFb-RUNX1 inh: 22%; KCNH2 3.1 inh: 0; VDR inh: -23%; hERG WT inh: -15; PLK1 PBD block: 21µM*; MBNL1-CUG inh: inconclusive

Results for COC(=O)CC1(C(=O)OC)Nc2cc(Cl)c(Cl)cc2S(=O)(=O)N1O (stereo unspecified) ?
KCNH2 3.1 inh: 3; hERG WT inh: -7; PLK1 PBD block: 9.5µM*

What do the screens show for `C(#Cc1ccccc1)C[N+]1(CC#Cc2ccccc2)CCCCC1`?
CBFb-RUNX1 inh: -4%; KCNH2 3.1 inh: -15; VDR inh: 15%; hERG WT inh: 1; PLK1 PBD block: 27µM*; MBNL1-CUG inh: -3%

What do the screens show for `CCOC(=O)c1c(NC(=O)c2ccccc2C)sc2c1CC(C)(C)OC2`?
CBFb-RUNX1 inh: -7%; KCNH2 3.1 inh: 2; VDR inh: -22%; hERG WT inh: -7; PLK1 PBD block: 21µM*; MBNL1-CUG inh: -4%

What do the screens show for `Cc1ccccc1C(=O)NCc1nc2cccnc2n1Cc1ccccc1`?
VDR inh: 8%

How did CCc1ccc(CN2CCC(n3nccc3NC(=O)C3CCCC3)CC2)cc1 do in these assays?
KCNH2 3.1 inh: -75*; VDR inh: 11%; hERG WT inh: -30; PLK1 PBD block: 5%; MBNL1-CUG inh: -4%

Results for Cc1cccc(N2C(=O)c3cccc4c(N(C)CCO)ccc(c34)C2=O)c1 ?
CBFb-RUNX1 inh: 26%; KCNH2 3.1 inh: -12; VDR inh: -1%; hERG WT inh: -33; PLK1 PBD block: 11µM*; MBNL1-CUG inh: inconclusive

Results for CCOC(=O)CNS(=O)(=O)c1ccc(F)cc1Br ?
CBFb-RUNX1 inh: 8%; VDR inh: 4%

How did O=C(CCN1C(=O)C2C3CC(C(Br)C3Br)C2C1=O)OCC(=O)c1ccccc1 (stereo unspecified) do in these assays?
CBFb-RUNX1 inh: -1%; KCNH2 3.1 inh: -5; VDR inh: inconclusive; hERG WT inh: 1; PLK1 PBD block: 27µM*; MBNL1-CUG inh: -10%

How did COc1ccc(S(=O)(=O)n2nc(C)c(S(=O)(=O)N3CCC(C)CC3)c2C)cc1C do in these assays?
VDR inh: 3%

How did COc1ccc(C2CC(c3ccccc3)Oc3cc(C)c(Cl)c(C)c32)cc1 (stereo unspecified) do in these assays?
CBFb-RUNX1 inh: 3%; VDR inh: -15%

What do the screens show for `Cc1cc(C)c2cc(C#N)c(N3CCCN(S(=O)(=O)c4ccccc4)CC3)nc2c1`?
KCNH2 3.1 inh: -70*; VDR inh: 13%; hERG WT inh: -19; PLK1 PBD block: -7%

Results for CCS(=O)(=O)N1CCc2cc(C(=O)Nc3ccc(C)c(Cl)c3)ccc21 ?
VDR inh: 29%

What do the screens show for `C[C@H](NC(N)=O)C(=O)Nc1ccc(N2CCOCC2)c(S(=O)(=O)Nc2ccc(Cl)cc2)c1`?
KCNH2 3.1 inh: -12; VDR inh: inconclusive; hERG WT inh: -2; PLK1 PBD block: 2.7µM*

What do the screens show for `CC[C@H](C)C(N)C(=O)O` (stereo partly specified)?
CBFb-RUNX1 inh: 27%; VDR inh: 0%

How did OCC1OC(n2cnc3c(=S)nc[nH]c32)C(O)C1O (stereo unspecified) do in these assays?
VDR inh: -14%

What do the screens show for `CC(OC(=O)CSc1ccc([N+](=O)[O-])cc1)C(=O)NCc1ccccc1` (stereo unspecified)?
KCNH2 3.1 inh: -19; VDR inh: 79µM*; hERG WT inh: -5; PLK1 PBD block: 4.7µM*

What do the screens show for `Cc1ccc(CNC(=O)C2CCN(S(=O)(=O)c3ccc4c(c3)CCCN4C(=O)C3CCC3)CC2)cc1`?
VDR inh: 7%

What do the screens show for `Cc1ccc(S(=O)(=O)N2[C@@H](c3ccc(Br)cc3)C(C(=O)O)=CC[C@H]2c2ccc(Cl)cc2)cc1`?
VDR inh: -26%; hERG WT inh: 3; PLK1 PBD block: 27µM*

What do the screens show for `O=C1/C(=C\c2ccco2)SC(=S)N1c1ccc(O)cc1`?
CBFb-RUNX1 inh: inconclusive; KCNH2 3.1 inh: 10; VDR inh: -4%; hERG WT inh: 4; PLK1 PBD block: -9%; MBNL1-CUG inh: 12%[11.5 µM]

What do the screens show for `CCC(C)[C@H](NC(=O)NCCC1=CCCCC1)C(=O)OC` (stereo partly specified)?
CBFb-RUNX1 inh: 1%; KCNH2 3.1 inh: -4; VDR inh: -3%; hERG WT inh: -1; PLK1 PBD block: -11%; MBNL1-CUG inh: 3%

What do the screens show for `CC(=O)N1CCc2c(sc(NC(=O)C3COc4ccccc4O3)c2C(N)=O)C1` (stereo unspecified)?
KCNH2 3.1 inh: -2; VDR inh: inconclusive; hERG WT inh: 3; PLK1 PBD block: 19µM*; MBNL1-CUG inh: 0%

How did O=C(Nc1ccc2c(c1)CCC2)c1cnn2c1NC(=C1CC1)C=C2C(F)F do in these assays?
VDR inh: -6%

Results for CCOc1ccccc1C(=O)N(Cc1ccc(N(C)C)cc1)Cc1ccco1 ?
VDR inh: 4%

How did c1ccc(Nc2nc(NCc3ccco3)nc3nccnc23)cc1 do in these assays?
VDR inh: 0%

Source: PubChem
